Screening data (PubChem)
This is a sample that favours compounds with a hit; in the whole collection about 2.8% have one here.
TWEAK-Fn14 inh = inhibitors of TWEAK-Fn14 interaction signaling; TWEAK-stimulated Fn14 reporter cells, luciferase luminescence, 8 h; inhibition, % at 10 µM; hit rate 2% among 360,000; in the data active = inhibition above about 50%
LGR2 antag = Drosophila LGR2 receptor signaling inhibition; HEK293 LGR2, CRE-luciferase, bursicon-stimulated, 4 h; hit rate 0.35% among 380,000; inhibition, % at 9.99 µM;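 active = drop in luminescence signal, shown as inhibition above about 50% in the replicate tests, limit read from the data, passing the limit was not always enough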;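 also: agonist challenge used bursicon conditioned medium at about half maximal strength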
PAX8 inh HTS = PAX8 transcriptional activity inhibition; AID 652154; hit rate 1.2% among 360,000; RMG-I TPO-luciferase reporter, SteadyGlo, 24 h; inhibition, % at 12.6 µM;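 active = mean replicate inhibition at least 60% with every replicate also reaching 60%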;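 also: luciferase light reporting Pax8 driven TPO promoter activity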
TROY signal inh = TROY signaling inhibition; Q293 LMP1-TROYcd NF-kB luciferase reporter, 4 h; inhibition, % at 10 µM; hit rate 0.98% among 360,000; AID 1347056;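 active = compounds whose plate-normalised and pattern-corrected inhibition of the luciferase reporter signal at the single screening dose is 50% or more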
EWS-Fli inh = blocks EWS/Fli oncoprotein-driven transcription. A673 NR0B1-luciferase reporter, viability-normalised. inhibition, % at 12.6 µM. hit rate 0.67% among 350,000;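 active = mean inhibition of at least 50% after viability correction, with every replicate also passing that limit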;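 also: firefly luciferase signal divided by Alamar Blue viability fluorescence both relative to DMSO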
Of the large screens only hits and unclear results are named; the others gave an inactive call.

C[C@H]1CN([C@@H](C)CO)C(=O)c2cc(NC(=O)Cc3ccccc3)ccc2O[C@H]1CN(C)C	none (no result: TWEAK-Fn14 inh, TROY signal inh)
C[C@H]1CCCCO[C@@H](CN(C)C(=O)NC2CCCCC2)[C@@H](C)CN([C@@H](C)CO)C(=O)c2cc(NS(=O)(=O)c3ccccc3)ccc2O1	none (no result: TWEAK-Fn14 inh, TROY signal inh)
Cc1ccccc1CN1C(=O)c2ccccc2C1c1nnnn1-c1ccc2c(c1)OCCO2 (stereo not given)	EWS-Fli inh 61
CO[C@@H]1CN(C)C(=O)c2cc(NC(=O)C3CCC3)ccc2OC[C@@H](C)NC[C@H]1C	none (no result: TWEAK-Fn14 inh, TROY signal inh)
C[C@H]1CN([C@@H](C)CO)C(=O)c2cccc(NC(=O)NC3CCCCC3)c2O[C@@H]1CN(C)C(=O)Nc1cccc2ccccc12	none (no result: TWEAK-Fn14 inh, TROY signal inh)
COc1ccc(C(=O)Nc2nc3ccccc3s2)cc1	TWEAK-Fn14 inh 97.9, EWS-Fli inh 61.1
CC(C)C(Cl)=NOC(=O)Nc1ccc(F)cc1	TWEAK-Fn14 inh 51.1
C[C@@H]1CCCCO[C@H](CN(C)S(=O)(=O)c2ccccc2)[C@@H](C)CN([C@@H](C)CO)C(=O)c2cc(NC(=O)C3CCCCC3)ccc2O1	none (no result: TWEAK-Fn14 inh, TROY signal inh)
C[C@@H]1CCCCO[C@H](CN(C)C(=O)Cc2ccccc2)[C@@H](C)CN([C@@H](C)CO)C(=O)c2cc(NC(=O)Nc3ccc(C(F)(F)F)cc3)ccc2O1	PAX8 inh HTS 78.6 (no result: TWEAK-Fn14 inh, TROY signal inh)
CC1(C(=O)NCc2cccc(C(F)(F)F)c2)CCN1Cc1ccc(-c2ccccc2)o1 (stereo not given)	PAX8 inh HTS 74
O=C(NNC(=O)C12CC3CC(CC(C3)C1)C2)c1ccccc1O	none
Cc1cc(/C=N/NC(=O)c2c(Br)cnn2C)c(C)n1-c1cccc(Br)c1	PAX8 inh HTS 77
COc1ccc(NC(=O)Nc2ccc3c(c2)CC(=O)N([C@H](C)CO)C[C@H](C)[C@H](CN(C)C(=O)Nc2ccccc2)O3)cc1	none (no result: TWEAK-Fn14 inh, TROY signal inh)
C[C@H]1CN([C@@H](C)CO)C(=O)c2cc(NC(=O)CCC(F)(F)F)ccc2O[C@H]1CN(C)S(=O)(=O)c1ccc(Cl)cc1	none (no result: TWEAK-Fn14 inh, TROY signal inh)
O=C1OCC2=C1C(c1ccc(F)cc1)c1cc3c(cc1N2)OCO3 (stereo not given)	PAX8 inh HTS 71.7, EWS-Fli inh 66.6 (no result: LGR2 antag)
CCCNC(=O)Nc1ccc2c(c1)OC[C@H](C)N(Cc1ccc(-c3ccccn3)cc1)C[C@@H](C)[C@@H](OC)CN(C)C2=O	PAX8 inh HTS 100 (no result: TWEAK-Fn14 inh, TROY signal inh)
C[C@@H]1CCCCO[C@H](CN(C)Cc2ccc(C(F)(F)F)cc2)[C@H](C)CN([C@H](C)CO)C(=O)c2cc(NC(=O)c3ccccc3)ccc2O1	PAX8 inh HTS 99 (no result: TWEAK-Fn14 inh, TROY signal inh)
CO[C@@H]1CN(C)C(=O)c2cc(NS(C)(=O)=O)ccc2OC[C@H](C)N(C(=O)C2CCC2)C[C@@H]1C	none (no result: TWEAK-Fn14 inh, PAX8 inh HTS, TROY signal inh)
CN1CCN(C(=O)c2ccccc2NC(=O)c2sc3ccccc3c2Cl)CC1	none
C[C@H]1CN([C@@H](C)CO)C(=O)c2cc(C#Cc3cccc(F)c3)cnc2O[C@H]1CN(C)C(=O)C1CCOCC1	none (no result: TWEAK-Fn14 inh, PAX8 inh HTS, TROY signal inh)
C=CCNC(=O)[C@H]1[C@@H]2C(=O)O[C@@H](c3ccccc3)[C@@H](c3ccccc3)N2[C@@H](c2ccccc2OCCO)[C@]12C(=O)Nc1ccc(C#CCC(C(=O)OC)C(=O)OC)cc12	EWS-Fli inh 54 (no result: TWEAK-Fn14 inh, LGR2 antag, PAX8 inh HTS, TROY signal inh)
CCOc1ccc(N(C)S(=O)(=O)c2cc(-c3cc(C)no3)ccc2C(C)C)cc1	none
COc1ccc(C#Cc2ccc([C@H]3[C@H]4CN(C(=O)c5ccc(F)cc5)CC(=O)N4[C@H]3CO)cc2)cc1	none (no result: TWEAK-Fn14 inh, PAX8 inh HTS, TROY signal inh)
O=[N+]([O-])c1ccc(N=Nc2ccc(O)c3ccccc23)cc1	TWEAK-Fn14 inh 69 (no result: LGR2 antag, PAX8 inh HTS, EWS-Fli inh)
CCN1CCN(Cc2ccc(NC(=O)c3ccc(C)c(NC(=O)c4cc(-c5ccc(Br)cc5)n[nH]4)c3)cc2C(F)(F)F)CC1	EWS-Fli inh 54.1
C[C@@H]1CN([C@H](C)CO)C(=O)c2ccccc2-c2ccccc2CO[C@@H]1CN(C)C(=O)Nc1ccccc1C(F)(F)F	none (no result: TWEAK-Fn14 inh, TROY signal inh)
Cn1nnnc1Sc1ncnc2scc(Br)c12	TWEAK-Fn14 inh 99, LGR2 antag inconclusive, TROY signal inh 68
Cc1noc(C)c1S(=O)(=O)Nc1ccc2c(c1)C(=O)N([C@H](C)CO)C[C@@H](C)[C@H](CN(C)S(=O)(=O)c1cccs1)OCCCC[C@@H](C)O2	none (no result: TWEAK-Fn14 inh, TROY signal inh)
Cc1ccc(C(=O)Nc2ccc(N3CCN(C)CC3)cc2)cc1C	TWEAK-Fn14 inh 75, TROY signal inh 57
COc1cccc(-c2csc(NC(=O)Nc3ccccc3)n2)c1	TWEAK-Fn14 inh 86, TROY signal inh 58
CCOC(=O)/C=C/C(=O)Nc1ccc(S(=O)(=O)Nc2c(C)cc(C)cc2C)cc1	TROY signal inh 50
CC1CN(C(=O)Nc2ccccc2)c2ccccc2-[n+]2ccsc21 (stereo not given)	none (no result: EWS-Fli inh)
O=C(CSc1nnc2nnc3ccccc3n12)N1CCOCC1	TWEAK-Fn14 inh 63.7, TROY signal inh 67.9
Cc1ccc(Sc2c(O)c3ccccc3n(C)c2=O)cc1	none
CCCCCCCCCCCCCCCC[n+]1ccc(/C=N/O)cc1	PAX8 inh HTS 94.3
COc1cccc(-c2ccc3c(c2)[C@H]2[C@H](CCN2S(=O)(=O)c2ccccc2OC)[C@@H](CO)N3C)c1	PAX8 inh HTS 92 (no result: TWEAK-Fn14 inh, TROY signal inh)
Cn1c(CCN2CCN(c3ccccn3)CC2)nc2cc(NC(=O)COc3ccccc3)ccc21	PAX8 inh HTS 66 (no result: EWS-Fli inh)
COc1ccc(NC(=O)N2CCCCN3[C@@H](CO)[C@@H](c4ccc(-c5ccccc5C)cc4)[C@@H]3C2)cc1	none (no result: TWEAK-Fn14 inh, TROY signal inh, EWS-Fli inh)
